An excerpt weighted towards active compounds, which were near 7.9% of everything screened.
SW480 rerep = A quantitative high throughput screen for small molecules that induce DNA re-replication in SW480 colon adenocarcinoma cells. SW480 DNA re-replication, Hoechst DNA content imaging, 48 h. Potency, µM (highest dose often 46.1 µM), for inactives: at the top dose re-replication activation, hits mostly activators. AID 624297, 2012. 340,000 tested, 1.8% active; also: % of control where 0% means no effect; nearly all actives have a fitted effect of over 55% in size
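Image-based DNA-content assay: after two days of treatment, nuclei were labelled with the DNA dye Hoechst and imaged, and hits were compounds raising the count of nuclei showing high fluorescence intensity.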
MCF10A rerep = A quantitative high throughput screen for small molecules that induce DNA re-replication in MCF 10a normal breast cells; MCF 10A DNA re-replication, Hoechst nuclear intensity, 48 h; Potency, µM (top dose mostly 46.1 µM), for inactives: top-dose activity, positive = re-replication, hits mostly activators; 350,000 tested, 2.9% active; AID 624296, 2012; also: % of control where 0% means no effect; nearly all actives have a fitted effect of over 50% in size
HT1080NT lethal = qHTS for induction of synthetic lethality in tumor cells producing 2HG: qHTS for the HT-1080-NT fibrosarcoma cell line | AID 686970, 2013 | HT-1080-NT fibrosarcoma viability, CellTiter-Glo ATP luminescence, 48 h | 360,000 tested, 1.6% active | Potency, µM (highest dose often 46.1 µM), without a hit: at the top dose activity, negative = less viability, actives largely listed as cytotoxic;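 also: NT is the 2HG producing partner of a matched IDH1 knockdown line; 0% = DMSO-treated cells and -100% = media-only wells without cells; nearly all actives have a fitted effect of over 55% in size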
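Compounds were tested in concentration-response format on HT-1080-NT cells for 48 hours at 37 degrees C. Cell viability came from CellTiter-Glo luminescence; curves were classified by r2, response magnitude and activity.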
KB-V1 cytotox = qHTS assay for MDR1-selective chemotherapeutics: Primary screen using the drug-selected MDR subline cells KB-V1; KB-V1 MDR cells viability, CellTiter-Glo, 72 h; Potency, µM (series often up to 46.1 µM), hits mostly cytotoxic; 400,000 tested, 3.4% active; AID 1347076, 2019; also: % is scaled to controls: 0 for no effect and ±100 for the full control effect; nearly all actives have a fitted effect of over 60% in size
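Readout: CellTiter-Glo luminescence, 10 min after addition. Cells: KB-V1 MDR subline, 72 h at 37 degrees C with compound. Analysis: corrected, normalized data fitted to concentration-effect curves.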
KB-3-1 cytotox = qHTS assay for MDR1-selective chemotherapeutics: Primary screen using the parental adenocarcinoma cell KB-3-1. Potency, µM (series often up to 46.1 µM), actives largely listed as cytotoxic. 400,000 tested, 1.4% active. AID 1347075, 2019. KB-3-1 viability, CellTiter-Glo ATP luminescence, 72 h; also: % is scaled to controls: 0 for no effect and ±100 for the full control effect; nearly all actives have a fitted effect of over 60% in size
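Cytotoxicity measured as CellTiter-Glo luminescence after 72 h at 37 C. Compound titrations were pinned onto drug-naive KB-3-1 parental adenocarcinoma cells grown in DMEM with 10% FBS, and normalized data fitted to concentration-response curves.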
HT1080 IDH1KD tx = qHTS for induction of synthetic lethality in tumor cells producing 2HG: qHTS for the HT-1080-IDH1KD cell line; HT-1080 IDH1 knockdown viability, ATP luminescence, 48 h; Potency, µM (series often up to 46.1 µM), without a hit: at the top dose activity, negative = toxicity, usual class: cytotoxic; 360,000 tested, 2% active;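 also: 0% = DMSO wells and -100% = cell-free medium wells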
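Knockdown cells (IDH1KD HT-1080) received compounds 2 h after plating at 750 cells/well and were kept 48 h at 37 °C in 5% FBS RPMI. A CellTiter-Glo luminescence read gave % activity for curve fitting.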
* hit, by the source's call; [ ] = remark or other dose. Calls follow the shape of the dose curve; as a rule, active = well fitted curve in the direction sought with a large enough effect; inconclusive = small, poorly fitted or top-dose-only effect, or another doubt; inactive = no such curve, though single readings can be large; an effect the other way counts as inactive or inconclusive. Potency is read from the fitted curve at half-maximal effect.

How did CCN(CC)S(=O)(=O)c1ccc2c(c1)nc(SCC(=O)NC1CC1)n2-c1ccccc1OC do in these assays?
SW480 rerep: 0%; MCF10A rerep: 3%; HT1080NT lethal: -4%; KB-V1 cytotox: inactive; KB-3-1 cytotox: inactive; HT1080 IDH1KD tx: -10%

What do the screens show for `CCC(=O)N1CCc2cc(S(=O)(=O)NC(Cc3ccccc3)C(=O)Nc3cccc(OC)c3)ccc21` (stereo unspecified)?
KB-V1 cytotox: inactive; KB-3-1 cytotox: inactive

Results for O=C(CCC(=O)OCC(=O)c1ccccc1)Nc1cccc2cccnc12 ?
SW480 rerep: 18µM*; MCF10A rerep: 16µM*; HT1080NT lethal: 0%; KB-V1 cytotox: inactive; KB-3-1 cytotox: inactive; HT1080 IDH1KD tx: 8%

What do the screens show for `CON(C)c1nc(OCCNC(=O)OCc2ccc(Cl)cc2C)nc(N(C)C)n1`?
SW480 rerep: -1%; MCF10A rerep: 7%; HT1080NT lethal: -5%; KB-V1 cytotox: 1.6µM*; KB-3-1 cytotox: inactive; HT1080 IDH1KD tx: -3%

What do the screens show for `O=C(NC(=S)Nc1ccc(NC(=O)c2cccs2)cc1)c1cc2ccccc2o1`?
SW480 rerep: 0%; MCF10A rerep: inconclusive; HT1080NT lethal: 21µM*; KB-V1 cytotox: inconclusive; KB-3-1 cytotox: inactive; HT1080 IDH1KD tx: 18µM*

How did CCC(C)(C(=O)NC1CCCCC1)N(Cc1cccs1)C(=O)Cc1cccs1 (stereo unspecified) do in these assays?
SW480 rerep: 0%; MCF10A rerep: 18%; HT1080NT lethal: -1%; KB-V1 cytotox: 13µM*; KB-3-1 cytotox: inactive; HT1080 IDH1KD tx: 0%

What do the screens show for `Cc1ccc(Cn2c(C(=O)NCCCN3CCOCC3)cc3sccc32)cc1`?
SW480 rerep: -7%; MCF10A rerep: -1%; HT1080NT lethal: 16µM*; KB-V1 cytotox: 4.6µM*; KB-3-1 cytotox: inactive; HT1080 IDH1KD tx: inconclusive

Results for CC1(Cc2ccccc2Cl)C(=O)Nc2ccc(OC(F)(F)F)cc21 (stereo unspecified) ?
HT1080NT lethal: inconclusive; KB-V1 cytotox: inactive; KB-3-1 cytotox: inactive; HT1080 IDH1KD tx: 29µM*

What do the screens show for `CC1CCCC(C)N1C(=O)CSc1nnc(COc2cccc3cccnc23)o1` (stereo unspecified)?
SW480 rerep: 4.1µM*; MCF10A rerep: inconclusive; HT1080NT lethal: 15%; KB-V1 cytotox: inconclusive; KB-3-1 cytotox: inactive; HT1080 IDH1KD tx: 12%

How did CCOc1ncccc1C(=O)Nc1ccc(C)c(S(=O)(=O)N2CCCCCC2)c1 do in these assays?
SW480 rerep: -15%; MCF10A rerep: 9.2µM*; HT1080NT lethal: -9%[9.24 µM]; KB-V1 cytotox: inconclusive; KB-3-1 cytotox: inconclusive; HT1080 IDH1KD tx: -18%

What do the screens show for `CC(=O)OCCN(C)c1cc(SC(C)C)c2nonc2c1[N+](=O)[O-]`?
SW480 rerep: inconclusive; MCF10A rerep: inconclusive; HT1080NT lethal: inconclusive; KB-V1 cytotox: inactive; KB-3-1 cytotox: inactive; HT1080 IDH1KD tx: inconclusive

How did CCOc1ccc(NC(=O)CCc2nnc3n(C)c(=O)c4sccc4n23)cc1 do in these assays?
KB-V1 cytotox: inactive; KB-3-1 cytotox: inactive

What do the screens show for `Cc1ccc(OCc2nnc(SCC(=O)Nc3cccc4ccccc34)n2-c2ccccc2)cc1`?
SW480 rerep: 9%; MCF10A rerep: 18µM*; HT1080NT lethal: -22%; KB-V1 cytotox: inconclusive; KB-3-1 cytotox: inactive; HT1080 IDH1KD tx: -19%

What do the screens show for `Cc1ccc(SCC(=O)N(C)CC(=O)Nc2cccc(F)c2)c(C)c1`?
SW480 rerep: inconclusive; MCF10A rerep: 4%; HT1080NT lethal: 1%; KB-V1 cytotox: inconclusive; KB-3-1 cytotox: inactive; HT1080 IDH1KD tx: -1%

Results for CCOc1ccc(CNc2ccc3c(c2)ncn3C(C)(C)C)cc1 ?
SW480 rerep: 4%; MCF10A rerep: -1%; HT1080NT lethal: -1%; KB-V1 cytotox: inactive; KB-3-1 cytotox: inactive; HT1080 IDH1KD tx: -4%

Results for NC(=O)COc1ccc(C(=O)/C=C2/C(=O)Nc3ccccc32)cc1 ?
SW480 rerep: 23µM*; MCF10A rerep: inconclusive; HT1080NT lethal: -26%; KB-V1 cytotox: inactive; KB-3-1 cytotox: inactive; HT1080 IDH1KD tx: inconclusive

Results for COc1ccc(CCNC(=O)C(C(=O)c2ccccc2)n2cc(Cl)ccc2=O)cc1OC (stereo unspecified) ?
SW480 rerep: 4%; MCF10A rerep: -3%; HT1080NT lethal: 9%; KB-V1 cytotox: 16µM*; KB-3-1 cytotox: inactive; HT1080 IDH1KD tx: 8%

Results for CN1CCCN(C(=O)c2ccc(Cl)c(S(=O)(=O)N(C)c3ccccc3)c2)CC1 ?
SW480 rerep: 13%; MCF10A rerep: 21µM*; HT1080NT lethal: -3%; KB-V1 cytotox: inconclusive; KB-3-1 cytotox: inactive; HT1080 IDH1KD tx: 4%

What do the screens show for `COc1ccc(CCNC(=O)CCCn2c(=O)c3cccn3c3cccnc32)c(OC)c1`?
SW480 rerep: -15%; MCF10A rerep: -3%; HT1080NT lethal: 25%; KB-V1 cytotox: inactive; KB-3-1 cytotox: inactive; HT1080 IDH1KD tx: 4%

What do the screens show for `C/C(=N\NC(=O)c1ccccc1[N+](=O)[O-])c1c(O)cc(C)oc1=O`?
SW480 rerep: -7%; MCF10A rerep: -6%; HT1080NT lethal: 20%; KB-V1 cytotox: inactive; KB-3-1 cytotox: inactive; HT1080 IDH1KD tx: 15%

What do the screens show for `Cc1nc2ccc(C(=O)N3c4ccccc4N=C(c4ccc(C(F)(F)F)cc4)C3C(=O)NC(C)(C)C)cc2[nH]1` (stereo unspecified)?
HT1080NT lethal: inconclusive; KB-V1 cytotox: inactive; KB-3-1 cytotox: inconclusive; HT1080 IDH1KD tx: inconclusive

Results for Cc1ccc(S(=O)(=O)C(CNC(=O)C(=O)NCc2ccc(Cl)cc2)c2cccs2)cc1 (stereo unspecified) ?
KB-V1 cytotox: inactive; KB-3-1 cytotox: inactive

What do the screens show for `CC1(C(=O)NCc2ccco2)Cc2c(-c3ccc(C(N)=O)cc3)ccnc2O1` (stereo unspecified)?
HT1080NT lethal: 3.3µM*; KB-V1 cytotox: inactive; KB-3-1 cytotox: 18µM*; HT1080 IDH1KD tx: 2.9µM*

Results for CCN(CC)CCN(C(=O)/C=C/c1cccs1)c1nc2ccc(OC)cc2s1 ?
SW480 rerep: -1%; MCF10A rerep: 0%; HT1080NT lethal: 1%; KB-V1 cytotox: inactive; KB-3-1 cytotox: inactive; HT1080 IDH1KD tx: 1%

What do the screens show for `CCOC(=O)c1ccc(NC(=O)C2=C(C)C(=O)OC23CCN(C(C)=O)CC3)cc1`?
KB-V1 cytotox: inactive; KB-3-1 cytotox: inactive

Screening data: PubChem BioAssay, National Center for Advancing Translational Sciences (NCATS)
